PMC7862700, “An all-to-all approach to the identification of sequence-specific readers for epigenetic DNA modifications on cytosine”

Legend:
Test in all cases: DAPPL (digital affinity profiling via proximity ligation, sequencing); 10 mM Tris-HCl pH 7.5, 50 mM NaCl, 1 mM DTT, 4% glycerol, room temperature, 30 min; GST-TFs on glutathione beads, 16-mer random dsDNA library, 0.1% formaldehyde crosslink after washing; high values mean tight binding
[1] = target: T1, FEV (Homo sapiens, UniProt Q99581 1-238); details: protein: recombinant; tags: N-terminal GST; dsDNA, one strand shown
T1 sequence: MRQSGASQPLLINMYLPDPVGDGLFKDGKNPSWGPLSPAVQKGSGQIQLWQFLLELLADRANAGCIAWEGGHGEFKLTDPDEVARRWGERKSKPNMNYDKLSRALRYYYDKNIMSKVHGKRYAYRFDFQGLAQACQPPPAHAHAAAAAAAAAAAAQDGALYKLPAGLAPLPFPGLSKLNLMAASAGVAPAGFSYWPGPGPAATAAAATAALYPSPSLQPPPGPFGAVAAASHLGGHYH
In short: (§1)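 Each value of binding signal is a hexamer's read frequency for a factor divided by the same hexamer's frequency in the tag-only sample. Barcoded, bead-captured GST fusions of human transcription factors made in yeast were pooled with that sample and incubated with 200 nmole of a random double-stranded 16-mer DNA library in Tris/NaCl/DTT/glycerol buffer at room temperature for 30 min. Washing, 0.1% formaldehyde crosslinking, proximity ligation, PCR and Illumina NextSeq500 sequencing followed.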

[2] = target: ETV5 (Homo sapiens, UniProt P41161 1-510); details: protein: recombinant; tags: N-terminal GST; dsDNA, one strand shown
Chain of ETV5 (P41161 whole entry): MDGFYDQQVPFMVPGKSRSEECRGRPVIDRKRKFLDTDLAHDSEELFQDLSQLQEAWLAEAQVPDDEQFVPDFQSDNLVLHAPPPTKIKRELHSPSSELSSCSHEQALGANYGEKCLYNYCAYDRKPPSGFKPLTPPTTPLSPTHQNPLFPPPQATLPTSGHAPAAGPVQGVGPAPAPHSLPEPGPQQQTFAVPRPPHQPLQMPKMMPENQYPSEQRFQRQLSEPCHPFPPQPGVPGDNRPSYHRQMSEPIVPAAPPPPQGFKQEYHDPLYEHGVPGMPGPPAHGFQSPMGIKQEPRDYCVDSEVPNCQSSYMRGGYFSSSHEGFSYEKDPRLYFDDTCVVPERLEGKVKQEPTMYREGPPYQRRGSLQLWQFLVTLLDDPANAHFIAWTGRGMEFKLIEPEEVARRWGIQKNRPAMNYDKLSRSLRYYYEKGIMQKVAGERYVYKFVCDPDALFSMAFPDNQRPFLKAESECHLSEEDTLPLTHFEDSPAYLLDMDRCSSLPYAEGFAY
In short: as §1

[3] = target: HSF1 (Homo sapiens, UniProt Q00613 1-529); details: protein: recombinant; tags: N-terminal GST; chain copies: 3; dsDNA, one strand shown
Chain of HSF1 (Q00613 whole entry): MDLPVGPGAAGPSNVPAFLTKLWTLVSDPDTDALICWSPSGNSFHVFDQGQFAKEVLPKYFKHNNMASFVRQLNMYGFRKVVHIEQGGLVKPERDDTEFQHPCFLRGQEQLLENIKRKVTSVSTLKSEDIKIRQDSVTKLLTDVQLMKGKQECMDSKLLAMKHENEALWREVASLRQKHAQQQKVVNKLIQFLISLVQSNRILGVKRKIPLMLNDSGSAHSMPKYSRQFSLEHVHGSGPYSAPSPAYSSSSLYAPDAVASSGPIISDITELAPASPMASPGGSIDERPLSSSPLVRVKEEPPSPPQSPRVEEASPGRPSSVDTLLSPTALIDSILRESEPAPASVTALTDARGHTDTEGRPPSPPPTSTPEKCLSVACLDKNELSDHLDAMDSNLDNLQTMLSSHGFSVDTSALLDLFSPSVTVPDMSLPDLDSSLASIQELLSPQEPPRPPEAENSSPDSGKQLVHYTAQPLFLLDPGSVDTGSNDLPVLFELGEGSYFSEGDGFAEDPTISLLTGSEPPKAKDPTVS
In short: as §1

[4] = target: T2, SPIC (Homo sapiens, UniProt Q8N5J4 1-248); details: protein: recombinant; tags: N-terminal GST; dsDNA, one strand shown
T2 sequence: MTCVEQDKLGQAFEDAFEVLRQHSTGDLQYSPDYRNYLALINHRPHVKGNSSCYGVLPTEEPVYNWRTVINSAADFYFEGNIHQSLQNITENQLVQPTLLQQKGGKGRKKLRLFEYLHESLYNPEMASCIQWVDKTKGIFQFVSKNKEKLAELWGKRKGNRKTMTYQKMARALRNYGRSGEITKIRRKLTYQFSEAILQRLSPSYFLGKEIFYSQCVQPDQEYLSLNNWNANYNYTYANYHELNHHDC
In short: as §1

[5] = target: ELF4 (Homo sapiens, UniProt Q99607 1-663); details: protein: recombinant; tags: N-terminal GST; dsDNA, one strand shown
Chain of ELF4 (Q99607 whole entry): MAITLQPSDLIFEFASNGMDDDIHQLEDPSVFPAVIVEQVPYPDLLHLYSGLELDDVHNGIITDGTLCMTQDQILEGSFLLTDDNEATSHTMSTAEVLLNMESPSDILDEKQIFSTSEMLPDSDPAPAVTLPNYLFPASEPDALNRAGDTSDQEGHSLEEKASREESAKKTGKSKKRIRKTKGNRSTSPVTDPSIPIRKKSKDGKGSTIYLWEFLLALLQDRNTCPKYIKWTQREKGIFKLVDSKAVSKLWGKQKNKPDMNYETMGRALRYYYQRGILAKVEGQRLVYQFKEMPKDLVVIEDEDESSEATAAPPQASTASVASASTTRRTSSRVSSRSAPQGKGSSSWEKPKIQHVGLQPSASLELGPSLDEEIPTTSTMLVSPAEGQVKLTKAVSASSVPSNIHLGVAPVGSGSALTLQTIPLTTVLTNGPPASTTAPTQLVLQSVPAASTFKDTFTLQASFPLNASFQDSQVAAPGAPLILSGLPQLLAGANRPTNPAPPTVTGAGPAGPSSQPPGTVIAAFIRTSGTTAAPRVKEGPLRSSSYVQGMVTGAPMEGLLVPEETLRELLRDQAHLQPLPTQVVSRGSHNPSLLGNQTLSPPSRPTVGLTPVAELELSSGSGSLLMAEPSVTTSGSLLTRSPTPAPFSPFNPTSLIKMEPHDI
In short: as §1

[6] = target: T3, ELK4 (Homo sapiens, UniProt P28324-2 1-405); details: protein: recombinant; tags: N-terminal GST; dsDNA, one strand shown
T3 sequence: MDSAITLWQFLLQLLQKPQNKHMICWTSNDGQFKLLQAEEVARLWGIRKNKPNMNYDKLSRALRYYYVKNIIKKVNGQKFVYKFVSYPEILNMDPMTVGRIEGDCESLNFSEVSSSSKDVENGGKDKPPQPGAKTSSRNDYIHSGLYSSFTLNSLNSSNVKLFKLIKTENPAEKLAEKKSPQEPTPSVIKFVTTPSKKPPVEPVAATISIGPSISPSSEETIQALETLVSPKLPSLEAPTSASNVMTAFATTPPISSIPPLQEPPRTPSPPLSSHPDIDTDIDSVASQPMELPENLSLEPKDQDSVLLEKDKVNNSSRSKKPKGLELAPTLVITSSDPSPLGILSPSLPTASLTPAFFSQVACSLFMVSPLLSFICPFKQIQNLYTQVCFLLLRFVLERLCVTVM
In short: as §1

[7] = target: T4, ETV2 (Homo sapiens, UniProt O00321 1-342); details: protein: recombinant; tags: N-terminal GST; dsDNA, one strand shown
T4 sequence: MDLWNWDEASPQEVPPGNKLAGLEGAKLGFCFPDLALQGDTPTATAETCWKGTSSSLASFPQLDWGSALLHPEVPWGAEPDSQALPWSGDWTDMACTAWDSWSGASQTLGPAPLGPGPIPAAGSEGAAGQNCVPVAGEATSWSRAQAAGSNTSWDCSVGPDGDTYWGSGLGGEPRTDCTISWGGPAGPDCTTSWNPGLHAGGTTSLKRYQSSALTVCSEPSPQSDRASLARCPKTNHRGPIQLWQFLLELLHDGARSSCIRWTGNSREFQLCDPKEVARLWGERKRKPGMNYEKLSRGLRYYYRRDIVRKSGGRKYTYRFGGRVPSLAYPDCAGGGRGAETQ
In short: as §1

[8] = target: T5, ELF3 (Homo sapiens, UniProt P78545 1-371); details: protein: recombinant; tags: N-terminal GST; dsDNA, one strand shown
T5 sequence: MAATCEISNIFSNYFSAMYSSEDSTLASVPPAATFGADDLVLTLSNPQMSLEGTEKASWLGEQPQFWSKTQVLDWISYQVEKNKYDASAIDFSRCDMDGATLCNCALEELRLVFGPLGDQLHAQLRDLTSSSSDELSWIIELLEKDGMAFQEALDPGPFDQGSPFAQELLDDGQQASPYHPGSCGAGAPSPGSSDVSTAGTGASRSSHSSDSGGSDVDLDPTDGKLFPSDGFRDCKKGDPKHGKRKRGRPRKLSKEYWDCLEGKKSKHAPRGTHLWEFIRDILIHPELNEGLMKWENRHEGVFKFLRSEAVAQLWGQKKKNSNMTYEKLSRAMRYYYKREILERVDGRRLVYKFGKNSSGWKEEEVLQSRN
In short: as §1

[9] = target: CRX (Homo sapiens, UniProt O43186 1-299); details: protein: recombinant; tags: N-terminal GST; dsDNA, one strand shown
Chain of CRX (O43186 whole entry): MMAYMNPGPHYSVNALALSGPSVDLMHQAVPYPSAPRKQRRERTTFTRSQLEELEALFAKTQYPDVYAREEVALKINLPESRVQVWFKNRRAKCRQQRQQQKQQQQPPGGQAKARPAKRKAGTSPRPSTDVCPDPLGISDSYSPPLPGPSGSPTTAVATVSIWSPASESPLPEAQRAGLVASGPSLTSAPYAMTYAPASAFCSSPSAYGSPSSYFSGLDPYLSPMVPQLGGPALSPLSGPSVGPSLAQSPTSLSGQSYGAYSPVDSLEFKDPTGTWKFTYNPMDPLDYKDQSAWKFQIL
In short: as §1

[10] = target: ETV1 (Homo sapiens, UniProt P50549 1-477); details: protein: recombinant; tags: N-terminal GST; dsDNA, one strand shown
Chain of ETV1 (P50549 whole entry): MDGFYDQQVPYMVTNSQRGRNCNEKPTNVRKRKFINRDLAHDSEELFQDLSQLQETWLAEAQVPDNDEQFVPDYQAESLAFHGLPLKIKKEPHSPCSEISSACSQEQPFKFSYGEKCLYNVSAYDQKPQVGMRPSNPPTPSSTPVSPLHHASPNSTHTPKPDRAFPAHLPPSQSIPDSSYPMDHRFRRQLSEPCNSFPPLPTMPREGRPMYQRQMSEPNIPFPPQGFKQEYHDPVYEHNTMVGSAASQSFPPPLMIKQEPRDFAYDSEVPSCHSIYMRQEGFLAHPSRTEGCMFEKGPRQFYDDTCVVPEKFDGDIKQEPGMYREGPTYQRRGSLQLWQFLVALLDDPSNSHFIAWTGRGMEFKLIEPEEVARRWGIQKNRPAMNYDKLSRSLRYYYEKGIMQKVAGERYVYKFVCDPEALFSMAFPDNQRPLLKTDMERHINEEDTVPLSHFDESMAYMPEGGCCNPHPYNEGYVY
In short: as §1

[11] = target: T6, ERF (Homo sapiens, UniProt P50548 1-548); details: protein: recombinant; tags: N-terminal GST; dsDNA, one strand shown
T6 sequence: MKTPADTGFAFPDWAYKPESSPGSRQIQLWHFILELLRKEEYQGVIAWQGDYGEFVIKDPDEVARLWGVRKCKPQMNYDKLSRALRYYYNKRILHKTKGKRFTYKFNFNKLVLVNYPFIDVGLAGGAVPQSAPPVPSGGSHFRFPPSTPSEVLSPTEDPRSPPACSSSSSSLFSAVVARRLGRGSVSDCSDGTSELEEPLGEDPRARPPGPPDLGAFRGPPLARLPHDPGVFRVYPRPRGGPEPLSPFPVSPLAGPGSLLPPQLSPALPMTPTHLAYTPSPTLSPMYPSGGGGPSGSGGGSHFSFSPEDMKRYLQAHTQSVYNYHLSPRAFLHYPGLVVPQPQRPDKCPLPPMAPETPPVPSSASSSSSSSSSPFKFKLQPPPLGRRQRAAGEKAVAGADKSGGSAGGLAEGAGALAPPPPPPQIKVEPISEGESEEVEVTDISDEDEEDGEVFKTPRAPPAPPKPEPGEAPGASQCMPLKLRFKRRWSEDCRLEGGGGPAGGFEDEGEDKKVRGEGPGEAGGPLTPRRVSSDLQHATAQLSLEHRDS
In short: as §1

[12] = target: T7, ETV3L (Homo sapiens, UniProt Q6ZN32 1-361); details: protein: recombinant; tags: N-terminal GST; dsDNA, one strand shown
T7 sequence: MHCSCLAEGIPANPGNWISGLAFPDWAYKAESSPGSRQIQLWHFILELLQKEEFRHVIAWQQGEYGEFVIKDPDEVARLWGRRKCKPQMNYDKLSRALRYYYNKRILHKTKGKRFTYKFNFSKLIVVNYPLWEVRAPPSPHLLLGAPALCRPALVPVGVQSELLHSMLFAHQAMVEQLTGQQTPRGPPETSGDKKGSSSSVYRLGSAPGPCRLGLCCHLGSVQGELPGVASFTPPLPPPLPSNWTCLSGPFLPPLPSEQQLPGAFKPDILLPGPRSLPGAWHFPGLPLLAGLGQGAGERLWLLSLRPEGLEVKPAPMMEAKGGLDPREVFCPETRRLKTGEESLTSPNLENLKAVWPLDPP
In short: as §1

[13] = target: T8, ETS2 (Homo sapiens, UniProt P15036 1-469); details: protein: recombinant; tags: N-terminal GST; dsDNA, one strand shown
T8 sequence: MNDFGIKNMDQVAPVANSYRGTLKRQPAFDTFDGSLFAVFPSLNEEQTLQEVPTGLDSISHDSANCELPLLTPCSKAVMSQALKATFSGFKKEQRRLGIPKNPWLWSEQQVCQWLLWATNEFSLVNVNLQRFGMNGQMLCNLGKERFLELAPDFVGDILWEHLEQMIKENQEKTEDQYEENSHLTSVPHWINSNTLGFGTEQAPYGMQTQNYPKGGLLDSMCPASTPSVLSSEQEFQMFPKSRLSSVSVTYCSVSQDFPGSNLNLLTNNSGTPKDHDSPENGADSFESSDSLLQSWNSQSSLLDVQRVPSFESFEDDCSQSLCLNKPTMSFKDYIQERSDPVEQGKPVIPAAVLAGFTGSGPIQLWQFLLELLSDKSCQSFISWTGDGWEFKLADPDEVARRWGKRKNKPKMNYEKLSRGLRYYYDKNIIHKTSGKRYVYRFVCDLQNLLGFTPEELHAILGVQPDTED
In short: as §1

[14] = target: T9, SPDEF (Homo sapiens, UniProt O95238 1-335); details: protein: recombinant; tags: N-terminal GST; dsDNA, one strand shown
T9 sequence: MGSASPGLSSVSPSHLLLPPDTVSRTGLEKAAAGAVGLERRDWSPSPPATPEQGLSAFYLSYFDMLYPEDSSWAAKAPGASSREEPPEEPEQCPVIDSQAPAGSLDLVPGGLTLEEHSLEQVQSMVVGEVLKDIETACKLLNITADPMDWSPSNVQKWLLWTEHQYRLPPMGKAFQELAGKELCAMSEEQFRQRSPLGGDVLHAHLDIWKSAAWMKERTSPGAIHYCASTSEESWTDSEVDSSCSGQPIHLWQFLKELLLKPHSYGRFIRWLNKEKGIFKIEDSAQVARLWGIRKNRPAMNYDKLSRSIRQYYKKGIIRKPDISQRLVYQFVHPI
In short: as §1

[15] = target: T10, ETV7 (Homo sapiens, UniProt Q9Y603 1-341); details: protein: recombinant; tags: N-terminal GST; dsDNA, one strand shown
T10 sequence: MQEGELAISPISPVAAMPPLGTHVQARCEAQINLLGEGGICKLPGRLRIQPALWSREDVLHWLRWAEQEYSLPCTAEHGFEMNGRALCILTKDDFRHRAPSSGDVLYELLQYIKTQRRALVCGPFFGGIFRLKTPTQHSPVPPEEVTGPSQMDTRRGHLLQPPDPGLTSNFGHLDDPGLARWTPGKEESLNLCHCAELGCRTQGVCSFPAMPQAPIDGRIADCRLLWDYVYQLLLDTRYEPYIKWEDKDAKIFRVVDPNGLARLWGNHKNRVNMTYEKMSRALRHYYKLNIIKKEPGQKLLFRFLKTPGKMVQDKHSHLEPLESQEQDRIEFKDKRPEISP
In short: as §1

[16] = target: T11, ELF5 (Homo sapiens, UniProt Q9UKW6-2 1-255); details: protein: recombinant; tags: N-terminal GST; dsDNA, one strand shown
T11 sequence: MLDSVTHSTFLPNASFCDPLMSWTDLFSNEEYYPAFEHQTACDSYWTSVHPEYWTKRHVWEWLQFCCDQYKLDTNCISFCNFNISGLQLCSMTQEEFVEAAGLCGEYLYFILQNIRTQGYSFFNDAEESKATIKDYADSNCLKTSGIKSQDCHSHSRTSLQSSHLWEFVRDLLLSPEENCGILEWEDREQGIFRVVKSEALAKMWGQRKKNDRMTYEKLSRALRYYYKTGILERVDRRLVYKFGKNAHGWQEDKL
In short: as §1

[17] = target: T12, ETV3 (Homo sapiens, UniProt P41162-2 1-143); details: protein: recombinant; tags: N-terminal GST; dsDNA, one strand shown
T12 sequence: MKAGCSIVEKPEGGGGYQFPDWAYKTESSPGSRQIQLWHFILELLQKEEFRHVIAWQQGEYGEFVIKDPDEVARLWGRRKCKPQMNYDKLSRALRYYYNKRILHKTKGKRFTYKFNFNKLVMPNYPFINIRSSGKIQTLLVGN
In short: as §1

[18] = target: ETV6 (Homo sapiens, UniProt P41212 1-452); details: protein: recombinant; tags: N-terminal GST; dsDNA, one strand shown
Chain of ETV6 (P41212 whole entry): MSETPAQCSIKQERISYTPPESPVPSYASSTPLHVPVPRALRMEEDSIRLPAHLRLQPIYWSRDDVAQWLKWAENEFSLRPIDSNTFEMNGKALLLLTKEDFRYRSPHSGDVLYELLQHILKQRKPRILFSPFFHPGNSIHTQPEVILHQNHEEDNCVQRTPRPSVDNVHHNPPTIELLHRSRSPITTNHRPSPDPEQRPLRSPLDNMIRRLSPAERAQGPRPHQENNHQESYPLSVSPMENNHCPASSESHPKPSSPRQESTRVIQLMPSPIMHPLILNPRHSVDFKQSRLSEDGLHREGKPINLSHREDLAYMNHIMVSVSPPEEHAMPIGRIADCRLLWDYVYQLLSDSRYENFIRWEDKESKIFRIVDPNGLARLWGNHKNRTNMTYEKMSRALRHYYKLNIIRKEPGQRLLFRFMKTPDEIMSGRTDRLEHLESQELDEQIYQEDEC
In short: as §1

Sequence | binding signal [1] | binding signal [2] | binding signal [3] | binding signal [4] | binding signal [5] | binding signal [6] | binding signal [7] | binding signal [8] | binding signal [9] | binding signal [10] | binding signal [11] | binding signal [12] | binding signal [13] | binding signal [14] | binding signal [15] | binding signal [16] | binding signal [17] | binding signal [18]
CTACCA | 1.14 fold enrichment (6-mer frequency, TF over GST control) | 1.2 fold enrichment (6-mer frequency, TF over GST control) | 1.24 fold enrichment (6-mer frequency, TF over GST control) | 1.14 fold enrichment (6-mer frequency, TF over GST control) | 1.39 fold enrichment (6-mer frequency, TF over GST control) | 1.24 fold enrichment (6-mer frequency, TF over GST control) | 1.1 fold enrichment (6-mer frequency, TF over GST control) | 1.17 fold enrichment (6-mer frequency, TF over GST control) | 1.09 fold enrichment (6-mer frequency, TF over GST control) | 1.27 fold enrichment (6-mer frequency, TF over GST control) | 1.26 fold enrichment (6-mer frequency, TF over GST control) | 1.21 fold enrichment (6-mer frequency, TF over GST control) | 1.26 fold enrichment (6-mer frequency, TF over GST control) | 1.23 fold enrichment (6-mer frequency, TF over GST control) | 1.29 fold enrichment (6-mer frequency, TF over GST control) | 1.26 fold enrichment (6-mer frequency, TF over GST control) | 1.21 fold enrichment (6-mer frequency, TF over GST control) | 1.26 fold enrichment (6-mer frequency, TF over GST control)
TGATCT | 1.12 fold enrichment (6-mer frequency, TF over GST control) | 1.21 fold enrichment (6-mer frequency, TF over GST control) | 1.66 fold enrichment (6-mer frequency, TF over GST control) | 1.19 fold enrichment (6-mer frequency, TF over GST control) | 1.16 fold enrichment (6-mer frequency, TF over GST control) | 1.37 fold enrichment (6-mer frequency, TF over GST control) | 1.21 fold enrichment (6-mer frequency, TF over GST control) | 1.25 fold enrichment (6-mer frequency, TF over GST control) | 1.86 fold enrichment (6-mer frequency, TF over GST control) | 1.2 fold enrichment (6-mer frequency, TF over GST control) | 1.35 fold enrichment (6-mer frequency, TF over GST control) | 1.1 fold enrichment (6-mer frequency, TF over GST control) | 1.31 fold enrichment (6-mer frequency, TF over GST control) | 1.23 fold enrichment (6-mer frequency, TF over GST control) | 1.11 fold enrichment (6-mer frequency, TF over GST control) | 1.22 fold enrichment (6-mer frequency, TF over GST control) | 1.25 fold enrichment (6-mer frequency, TF over GST control) | 1.06 fold enrichment (6-mer frequency, TF over GST control)
